High-throughput results from PubChem BioAssay.
An excerpt weighted towards active compounds, which were near 3.5% of everything screened.
FBW7 activator: activators of human E3 ligase FBW7; Q969H0; AlphaScreen FBW7–phospho-cyclin E peptide binding, activator screen; normalized activity (activation), % at 26.1 µM; 0.13% of 650,000 active; AID 1259310; in the data active means normalized activity above about 1.9%;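 further: purified mutant Fbw7 with reduced substrate affinity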
Target sequence (Q969H0 whole entry, looked up): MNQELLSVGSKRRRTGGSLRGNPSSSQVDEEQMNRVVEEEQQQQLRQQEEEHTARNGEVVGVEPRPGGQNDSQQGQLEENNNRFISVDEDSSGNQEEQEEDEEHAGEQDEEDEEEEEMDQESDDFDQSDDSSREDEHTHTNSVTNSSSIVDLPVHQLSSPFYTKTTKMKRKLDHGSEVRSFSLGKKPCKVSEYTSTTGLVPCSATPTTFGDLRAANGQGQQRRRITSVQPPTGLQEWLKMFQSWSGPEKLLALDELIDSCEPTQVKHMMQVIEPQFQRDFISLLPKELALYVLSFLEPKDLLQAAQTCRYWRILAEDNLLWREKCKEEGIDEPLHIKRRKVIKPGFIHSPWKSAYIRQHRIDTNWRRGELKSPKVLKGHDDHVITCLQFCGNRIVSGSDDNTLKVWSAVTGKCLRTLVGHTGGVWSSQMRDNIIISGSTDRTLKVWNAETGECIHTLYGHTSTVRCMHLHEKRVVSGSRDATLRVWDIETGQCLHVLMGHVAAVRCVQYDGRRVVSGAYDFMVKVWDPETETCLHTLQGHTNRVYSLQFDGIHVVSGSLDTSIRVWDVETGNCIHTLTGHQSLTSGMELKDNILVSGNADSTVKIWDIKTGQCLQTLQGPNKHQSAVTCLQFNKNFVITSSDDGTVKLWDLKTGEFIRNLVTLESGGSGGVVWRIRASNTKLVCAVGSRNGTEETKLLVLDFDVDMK
TEAD-YAP inh: TEAD-YAP interaction inhibition; HEK-TIYL cells, TEAD-Gal4/YAP UAS-luciferase luminescence; inhibition, % at 9.12 µM; 1.4% of 640,000 active; AID 1259422; in the data active means inhibition above about 32%
MITF primary: human MITF inhibition, primary screen | O75030 | AlphaScreen MITF homodimerization, bead proximity signal | 0.91% of 650,000 active | inhibition, % at 2.6 µM | AID 1259374; in the data active means inhibition above about 50%
GPR151 activ: activates the human receptor GPR151; Q8TDV0; PathHunter beta-arrestin GPR151 cells, luminescence; activation, % at 11.2 µM; 1% of 650,000 active; AID 1508602; in the data active means activation above about 4.9%
Numbers stand for hits; . = inactive.

SMILES	FBW7 activator	TEAD-YAP inh	MITF primary	GPR151 activ
COc1ccccc1/C=C/CN1CCNC(=O)C1CC(=O)NCCSC (centres undefined)	.	.	.	.
CCOC(=O)COc1ccc2c(C)c(-c3ccccc3)c(=O)oc2c1	.	.	.	.
COc1cc(Nc2nc(Nc3ccc(NC(C)=O)cc3)c3ncn(C4CCCCC4)c3n2)cc(OC)c1OC	.	.	.	.
N#CCSc1ccc2nnc(-c3ccccn3)n2n1	3.8	.	.	.
Oc1c(C(c2ccccc2)N2CCOCC2)ccc2cccnc12 (centres undefined)	.	87	.	.
Cc1ccccc1NCC(=O)N/N=C\c1ccccc1[N+](=O)[O-]	.	.	.	.
CCc1c(C(=O)c2ccc(C)cc2)n2c(C)csc2[n+]1-c1ccccc1	.	40	.	.
CSc1ccc(C2Nc3ccc(C(=O)c4ccccc4)cc3NC3=C2C(=O)CCC3)cc1 (centres undefined)	.	43	.	.
COc1cc(CC2(CCC(=O)NCC(C)Oc3cccnc3)CCC(=O)N2)ccc1F (centres undefined)	2.1	.	.	.
CCn1nc(C(=O)Nc2cc(C)nn2-c2nc3ccccc3s2)cc1C	.	.	.	.
N#Cc1c(NC(=O)CSc2ncn[nH]2)sc2c1CCCCC2	.	68	.	.
O=C(NCCc1ccccc1)c1ccc(OC2CCN(C(=O)c3ccco3)CC2)cc1	.	83	.	.
COc1ccc(-c2cc(C(F)(F)F)n3ncc(C(=O)N4CCSCC4)c3n2)cc1	.	.	.	.
COc1ccc(Br)cc1/C=C/C(=O)c1cccc(NC(C)=O)c1	.	75	.	.
COc1ccc(C(=O)Nc2cc(C)ccc2O)cc1	.	44	.	.
CC1=C(C(=O)Nc2ccccn2)C(c2ccsc2)C2=C(CC(C)(C)CC2=O)N1 (centres undefined)	.	.	.	.
O=c1[nH]c(N2CCCC2)nc2c1CCN(Cc1cccc3nccnc13)C2	.	.	.	.
Brc1cnc(NC2CCN(Cc3ccccc3)CC2)nc1	.	44	.	.
Cc1ccc2sc(NC(=O)/C=C/C(=O)O)nc2c1	.	.	.	.
COc1ccc(Cl)cc1C(=O)Nc1nc2ccccc2[nH]1	.	66	.	.
Cc1cc(C(=O)CSc2nc(N)cc(=O)[nH]2)ccc1F	.	.	.	.
CCCCNCCCCCOc1ccccc1[N+](=O)[O-]	.	.	.	.
COc1ccc(S(=O)(=O)N2CCN(CCCc3ccccc3)CC2)cc1	.	.	.	.
COc1ccc(OCc2cccc(C(=O)O)c2)cc1	.	93	.	.
O=C(Nc1nc([N+](=O)[O-])cs1)c1ccc(Cl)cc1Cl	.	88	.	.
SMILES	FBW7 activator	TEAD-YAP inh	MITF primary	GPR151 activ
COc1cccc(CSc2nncn3c2cc2oc(C)cc23)c1	24	.	.	.
COc1cc2c(cc1OC)n(CC(=O)N1CCc3ccccc31)n1c(C)cc(=O)nc21	.	.	.	.
CCOc1ccccc1N1CCN(C(=O)c2cc(-c3cccc(C)c3)nc3ccccc23)CC1	.	42	.	.
COc1ccc(CN2CCN(Cc3cccc(F)c3)CC2)c(OC)c1OC	.	.	.	.
CNc1nc(-c2ccc3c(c2)CCN3C(=O)C2CC2)cs1	.	63	.	.
COc1cc(C(=O)N2CCN(Cc3ccc(C)cc3)CC2)cc(OC)c1OC	.	.	.	.
Cc1cc(C(=O)N/N=C2\CCCC(=O)C2)c2ccccc2n1	.	40	.	.
CCC(=O)N1CCc2cc(Br)cc(S(=O)(=O)NCCC3=CCCCC3)c21	.	.	.	.
COc1cc(C(=O)Nc2cccc(-c3nc4ncccc4o3)c2)ccc1OCc1ccc(Cl)cc1	.	.	.	.
C=CCN(CC=C)S(=O)(=O)c1ccc(C(=O)Nc2ccc(S(N)(=O)=O)cc2)cc1	.	.	.	.
Cc1ccc(C2=CC(c3c(F)cccc3Cl)n3nnnc3N2)cc1C (centres undefined)	.	.	.	.
O=c1cnnc(N/N=C/c2ccccc2O)[nH]1	.	.	108.4	.
Cn1c(-c2ccccc2)c(C(C[N+](=O)[O-])c2ccco2)c2ccccc21 (centres undefined)	.	54	.	.
Cc1ccc(O)c(N=Nc2ncn[nH]2)c1	.	80.5	.	.
Cc1nc2c(c(=O)[nH]1)CN(C(=O)C1(c3ccc(Cl)cc3)CCC1)CC2	.	.	.	.
NC(=O)c1cc2ccccc2o/c1=N\NC(=O)c1ccccc1Nc1ccccc1	.	.	.	.
CC(C)c1ccc2oc(-c3ccc(NC(=O)COc4ccc5ccccc5c4)cc3)nc2c1	.	41.9	.	.
COc1ccccc1C(=O)N1CCN(c2cccc(C)c2C)CC1	.	47	.	.
CN1CCN(CC(=O)N2c3ccccc3Sc3ccc(C(F)(F)F)cc32)CC1	.	.	.	.
Nc1nc(NCc2cccc(C(F)(F)F)c2)cc(-c2ccccc2)n1	.	44.5	.	.
COc1ccccc1N1CCN(C2CCCN(C3CCC3)C2)CC1 (centres undefined)	.	.	.	.
O=C1c2cccc3c(Cl)ccc(c23)C(=O)N1O	.	45	.	.
CCOC(=O)c1[nH]c(C)c(C(=O)Nc2ccc(F)cc2C)c1C	.	47	.	.
O=C(/C=C/c1ccc(Cl)cc1)N1CCN(Cc2ccc3c(c2)OCO3)CC1	.	.	.	.
Cc1cc(C)c2c(c1)/C(=N/Nc1ccc(S(N)(=O)=O)cc1[N+](=O)[O-])CCC2	.	.	.	.
SMILES	FBW7 activator	TEAD-YAP inh	MITF primary	GPR151 activ
COCCOC(=O)c1[nH]c2c(c1C)C(=O)CC(c1ccccc1)C2 (centres undefined)	.	49	.	.
CCC(C)c1ccccc1OCCCNCCOC (centres undefined)	.	.	.	.
COc1ccc(C(=O)Nc2sc3c(c2C#N)CCC3)cc1	.	37	.	.
Cc1cc(/C=N/n2cnnc2)c(C)n1-c1ccc(Cl)cc1	.	.	.	.
CCCCOc1ccccc1N1CC(O)=C(c2nc3ccccc3[nH]2)C1=N	.	.	.	.
CC/C(C)=N/NC(=O)c1n[nH]c2c1CCC2	.	43	.	.
N#CC1=C(N)N(c2sc3c(c2C#N)CCCCC3)C2=C(C(=O)CCC2)C1c1cccs1 (centres undefined)	.	53	.	.
Cc1cc(NC(=O)CSc2nc3ccccc3c(=O)n2CCCN2CCC(C)CC2)n[nH]1	.	85	.	.
NS(=O)(=O)c1ccc(NC(=O)c2cnccn2)cc1	.	.	.	.
CCCCOc1ccc(-c2[nH]nc3c2C(c2cc4c(cc2Br)OCO4)C(C#N)=C(N)O3)cc1 (centres undefined)	.	.	.	.
Cc1ccccc1NC(=O)C1CCCN(S(=O)(=O)c2ccc3c(c2)oc(=O)n3C)C1 (centres undefined)	.	.	.	.
CC(NC(=O)c1ccc(N(Cc2ccccc2)S(C)(=O)=O)cc1)c1ccccc1 (centres undefined)	.	.	.	.
Cc1ccc(-n2nc3c(c2NC(=O)c2cc([N+](=O)[O-])ccc2Cl)CSC3)cc1	.	62.8	.	.
COc1ccc(C(=O)Nn2c(SCC(=O)c3ccc(F)cc3)nc3ccccc3c2=O)cc1	.	46	.	.
Cc1nn(C(=O)c2ccco2)c(C)c1Sc1ccccc1[N+](=O)[O-]	.	.	.	.
COc1ccc(Nc2cc(C)nc(-n3nc(C)cc3C)n2)c(OC)c1	.	66.2	.	.
CNc1c(N)c(=O)oc2ccccc12	.	.	.	.
CCOC(=O)C1=C(C)NC(N)=C(C#N)C1c1ccc(F)cc1 (centres undefined)	.	.	.	.
